# Laboratory results: the supplement of paper PMC10849652
# About 7,900 targets were measured; listed, in parts, are those with a hit and a random draw of the rest. About 0.6% of all pairs of compound and target were hits. Unmarked numbers belong to inactive results.
# Columns and labels:
# Assay in all cases: log2 fold change, soluble protein after heating vs DMSO (PISA); higher = thermal stabilisation; K562 cells, 10 uM, 30 min; active = over 0.2 and 3.5 SD of the protein, either way, in both replicates (recomputed)
# [1] = compound: CC1=C(C=C(C=C1)NC(=O)C2=CC(=CC=C2)C(C)(C)C#N)NC3=CC4=C(C=C3)N=CN(C4=O)C
# Summary of the method: (§1)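 K562 cells at 2×10^6 cells/mL were treated for 30 min with 10 μM compound, and aliquots were heated for 3 min over 48°C-58°C before pooling. Extraction used PBS with 0.5% NP-40 at 4°C, and soluble protein was the supernatant after 21,000xg for 90 min, measured by TMTpro 16plex LC-MS/MS with channel sums equalised. Thermal stability values, relative to control samples and from duplicates, are log2 fold changes.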
# [2] = compound: CC1=C(C=C(C=C1)NC(=O)C2=CC(=CC=C2)N(C)C)NC(=O)C3=CC=C(C=C3)O
# Summary of the method: as §1
# [3] = compound: CC1=CC=C(C=C1)SC2=C3C=C(SC3=CN=C2)C(=O)N
# Summary of the method: as §1
# [4] = compound: CC1=NC(=CC=C1)C2=C(N=C(N2)C(C)(C)C)C3=CC4=NC=CN=C4C=C3
# Summary of the method: as §1
# Nexturastat A = compound: CCCCN(Cc1ccc(C(=O)NO)cc1)C(=O)Nc1ccccc1 [Nexturastat A]
# Summary of the method: as §1
# vemurafenib = compound: CCCS(=O)(=O)Nc1ccc(F)c(C(=O)c2c[nH]c3ncc(-c4ccc(Cl)cc4)cc23)c1F [vemurafenib]
# Summary of the method: as §1
# [5] = compound: CCCS(=O)(=O)Nc1ccc(F)c(C(=O)c2c[nH]c3ncc(Cl)cc23)c1F
# Summary of the method: as §1
# [6] = compound: CCCc1cc(C)[nH]c(=O)c1CNC(=O)c1cc(-c2ccnc(N3CCN(C)CC3)c2)cc2c1cnn2C(C)C
# Summary of the method: as §1
# givinostat = compound: CCN(CC)Cc1ccc2cc(COC(=O)Nc3ccc(C(=O)NO)cc3)ccc2c1 [givinostat]
# Summary of the method: as §1
# barasertib = compound: CCN(CCCOc1ccc2c(Nc3cc(CC(=O)Nc4cccc(F)c4)[nH]n3)ncnc2c1)CCOP(=O)(O)O [barasertib]
# Summary of the method: as §1
# [7] = compound: CC[C@@H]1C(=O)N(C)c2cnc(Nc3ccc(C(=O)NC4CCN(C)CC4)cc3OC)nc2N1C1CCCC1
# Summary of the method: as §1
# volasertib = compound: CC[C@@H]1C(=O)N(C)c2cnc(Nc3ccc(C(=O)N[C@H]4CC[C@H](N5CCN(CC6CC6)CC5)CC4)cc3OC)nc2N1C(C)C [volasertib]
# Summary of the method: as §1
# [8] = compound: CC[C@H](C)N1C=C(C2=C(C=C(C=C21)C3=CN=C(C=C3)N4CCNCC4)C(=O)NCC5=C(C=C(NC5=O)C)C)C
# Summary of the method: as §1
# epoxomicin = compound: CC[C@H](C)[C@@H](C(=O)N[C@@H]([C@@H](C)O)C(=O)N[C@@H](CC(C)C)C(=O)[C@]1(CO1)C)NC(=O)[C@H]([C@@H](C)CC)N(C)C(=O)C [epoxomicin]
# Summary of the method: as §1
# [9] = compound: CCn1c(C(=O)N(C2CC2)C2CC2)cc2c3c(ncn3C)c(Nc3cc(C)n(C)n3)nc21
# Summary of the method: as §1
# [10] = compound: CCn1cc(-c2ccnc3[nH]c(-c4cccc(CN(C)C)c4)cc23)c(-c2ccc(NC(=O)N(C)C)cc2)n1
# Summary of the method: as §1
# [11] = compound: CN(C)CC(=O)Nc1ccc2[nH]c(=O)c3ccccc3c2c1
# Summary of the method: as §1
# rosiglitazone = compound: CN(CCOC1=CC=C(C=C1)C[C@H]2C(=O)NC(=O)S2)C3=CC=CC=N3 (racemic) [rosiglitazone]
# Summary of the method: as §1
# [12] = compound: CN1C2=C(C3=C1C(=O)N(N=C3)CC4=CC(=CC=C4)N)SC(=C2)S(=O)C
# Summary of the method: as §1
# [13] = compound: CN1CCC(CNc2ccc3ncc(-c4cccc(OC(F)(F)F)c4)n3n2)CC1
# Summary of the method: as §1
# Chain of UniProt Q7KZN9 (Q7KZN9 whole entry, looked up): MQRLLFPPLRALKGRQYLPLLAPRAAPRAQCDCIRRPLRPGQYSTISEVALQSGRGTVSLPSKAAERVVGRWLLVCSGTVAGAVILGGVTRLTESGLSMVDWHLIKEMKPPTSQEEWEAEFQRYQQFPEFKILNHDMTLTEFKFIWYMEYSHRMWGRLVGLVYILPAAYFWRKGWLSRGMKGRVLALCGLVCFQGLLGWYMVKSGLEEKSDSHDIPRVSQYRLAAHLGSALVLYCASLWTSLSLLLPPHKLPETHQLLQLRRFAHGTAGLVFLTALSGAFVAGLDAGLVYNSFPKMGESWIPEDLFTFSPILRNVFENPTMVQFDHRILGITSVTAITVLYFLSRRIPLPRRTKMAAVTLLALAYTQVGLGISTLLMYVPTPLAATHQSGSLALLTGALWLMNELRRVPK
# Chain of UniProt P11802 (P11802 whole entry, looked up): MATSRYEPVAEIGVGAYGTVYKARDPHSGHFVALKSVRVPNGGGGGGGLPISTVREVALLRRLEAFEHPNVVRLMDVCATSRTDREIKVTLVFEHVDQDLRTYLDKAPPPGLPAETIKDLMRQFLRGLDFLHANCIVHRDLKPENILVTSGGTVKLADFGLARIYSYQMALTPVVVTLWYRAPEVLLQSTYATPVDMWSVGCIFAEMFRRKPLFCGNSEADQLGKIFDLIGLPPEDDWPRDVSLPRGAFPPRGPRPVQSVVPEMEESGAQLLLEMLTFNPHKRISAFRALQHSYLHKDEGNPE
# Chain of UniProt Q9Y6H1 (Q9Y6H1 whole entry, looked up): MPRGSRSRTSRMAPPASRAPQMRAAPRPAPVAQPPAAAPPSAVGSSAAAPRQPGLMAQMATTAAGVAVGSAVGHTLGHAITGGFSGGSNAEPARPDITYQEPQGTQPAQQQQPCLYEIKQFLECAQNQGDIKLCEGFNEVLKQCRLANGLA
# Chain of UniProt P42575 (P42575 whole entry, looked up): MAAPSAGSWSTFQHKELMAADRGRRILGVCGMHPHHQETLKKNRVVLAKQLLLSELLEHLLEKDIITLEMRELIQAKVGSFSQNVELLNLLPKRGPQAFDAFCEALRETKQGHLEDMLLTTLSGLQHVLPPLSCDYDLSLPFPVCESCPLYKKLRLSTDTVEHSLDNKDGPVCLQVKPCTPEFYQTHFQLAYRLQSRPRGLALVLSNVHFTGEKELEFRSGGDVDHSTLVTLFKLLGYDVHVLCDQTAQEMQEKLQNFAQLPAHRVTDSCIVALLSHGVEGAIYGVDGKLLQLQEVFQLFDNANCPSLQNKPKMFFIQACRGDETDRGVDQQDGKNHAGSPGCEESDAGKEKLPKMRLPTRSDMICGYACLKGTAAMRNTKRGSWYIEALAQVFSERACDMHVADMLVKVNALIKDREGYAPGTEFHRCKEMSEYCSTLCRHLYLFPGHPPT
# Chain of UniProt P50416 (P50416 whole entry, looked up): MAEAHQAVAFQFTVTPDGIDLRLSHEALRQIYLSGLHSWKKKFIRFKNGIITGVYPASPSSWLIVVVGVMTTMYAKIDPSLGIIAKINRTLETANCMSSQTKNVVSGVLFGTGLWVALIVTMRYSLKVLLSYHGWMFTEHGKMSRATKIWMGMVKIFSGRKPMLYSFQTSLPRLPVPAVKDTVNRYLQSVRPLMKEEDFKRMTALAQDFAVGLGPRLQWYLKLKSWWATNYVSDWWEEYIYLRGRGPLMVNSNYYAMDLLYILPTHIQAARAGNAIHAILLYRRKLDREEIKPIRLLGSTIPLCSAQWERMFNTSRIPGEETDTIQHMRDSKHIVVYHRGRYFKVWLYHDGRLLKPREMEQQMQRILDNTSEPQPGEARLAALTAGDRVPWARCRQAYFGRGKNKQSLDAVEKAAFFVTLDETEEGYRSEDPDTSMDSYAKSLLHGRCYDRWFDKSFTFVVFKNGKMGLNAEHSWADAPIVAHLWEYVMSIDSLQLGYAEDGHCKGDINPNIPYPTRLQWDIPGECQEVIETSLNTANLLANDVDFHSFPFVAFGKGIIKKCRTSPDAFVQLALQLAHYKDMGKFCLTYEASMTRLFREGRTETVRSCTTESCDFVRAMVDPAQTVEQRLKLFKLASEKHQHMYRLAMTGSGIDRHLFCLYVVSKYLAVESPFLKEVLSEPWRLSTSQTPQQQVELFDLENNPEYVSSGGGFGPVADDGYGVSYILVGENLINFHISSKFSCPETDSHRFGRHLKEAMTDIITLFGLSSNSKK
# Chain of UniProt Q96G23 (Q96G23 whole entry, looked up): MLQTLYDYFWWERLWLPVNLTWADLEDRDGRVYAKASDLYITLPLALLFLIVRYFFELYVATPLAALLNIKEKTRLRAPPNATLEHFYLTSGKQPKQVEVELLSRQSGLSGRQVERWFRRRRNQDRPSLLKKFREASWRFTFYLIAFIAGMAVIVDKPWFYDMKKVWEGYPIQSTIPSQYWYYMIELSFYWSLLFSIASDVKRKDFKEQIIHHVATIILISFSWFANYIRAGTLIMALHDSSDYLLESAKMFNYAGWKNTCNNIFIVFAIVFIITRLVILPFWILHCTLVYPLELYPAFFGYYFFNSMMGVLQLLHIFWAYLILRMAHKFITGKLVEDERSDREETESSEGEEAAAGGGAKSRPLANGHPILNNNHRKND
# Chain of UniProt Q9BT78 (Q9BT78 whole entry, looked up): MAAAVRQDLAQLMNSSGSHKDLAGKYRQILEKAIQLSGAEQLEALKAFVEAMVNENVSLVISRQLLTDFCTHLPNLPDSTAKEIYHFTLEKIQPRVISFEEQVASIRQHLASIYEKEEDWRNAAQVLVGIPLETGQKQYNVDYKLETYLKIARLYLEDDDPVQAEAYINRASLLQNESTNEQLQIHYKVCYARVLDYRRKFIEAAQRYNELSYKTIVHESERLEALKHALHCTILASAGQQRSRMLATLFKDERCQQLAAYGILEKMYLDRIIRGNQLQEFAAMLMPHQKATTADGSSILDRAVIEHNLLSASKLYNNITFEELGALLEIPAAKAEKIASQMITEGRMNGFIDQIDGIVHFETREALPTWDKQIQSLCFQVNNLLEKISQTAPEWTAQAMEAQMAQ
# Chain of UniProt Q13137 (Q13137 whole entry, looked up): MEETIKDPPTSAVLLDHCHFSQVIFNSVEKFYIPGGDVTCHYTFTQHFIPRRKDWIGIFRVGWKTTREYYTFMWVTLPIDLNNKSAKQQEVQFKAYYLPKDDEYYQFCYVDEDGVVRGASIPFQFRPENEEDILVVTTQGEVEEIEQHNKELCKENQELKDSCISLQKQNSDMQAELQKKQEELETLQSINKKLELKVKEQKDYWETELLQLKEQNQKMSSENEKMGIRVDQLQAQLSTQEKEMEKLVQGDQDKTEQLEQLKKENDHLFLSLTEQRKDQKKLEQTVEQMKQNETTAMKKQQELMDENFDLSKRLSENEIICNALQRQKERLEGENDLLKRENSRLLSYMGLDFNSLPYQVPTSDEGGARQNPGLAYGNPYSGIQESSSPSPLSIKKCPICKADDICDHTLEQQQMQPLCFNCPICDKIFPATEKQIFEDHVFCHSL
# Chain of UniProt Q96SZ6 (Q96SZ6 whole entry, looked up): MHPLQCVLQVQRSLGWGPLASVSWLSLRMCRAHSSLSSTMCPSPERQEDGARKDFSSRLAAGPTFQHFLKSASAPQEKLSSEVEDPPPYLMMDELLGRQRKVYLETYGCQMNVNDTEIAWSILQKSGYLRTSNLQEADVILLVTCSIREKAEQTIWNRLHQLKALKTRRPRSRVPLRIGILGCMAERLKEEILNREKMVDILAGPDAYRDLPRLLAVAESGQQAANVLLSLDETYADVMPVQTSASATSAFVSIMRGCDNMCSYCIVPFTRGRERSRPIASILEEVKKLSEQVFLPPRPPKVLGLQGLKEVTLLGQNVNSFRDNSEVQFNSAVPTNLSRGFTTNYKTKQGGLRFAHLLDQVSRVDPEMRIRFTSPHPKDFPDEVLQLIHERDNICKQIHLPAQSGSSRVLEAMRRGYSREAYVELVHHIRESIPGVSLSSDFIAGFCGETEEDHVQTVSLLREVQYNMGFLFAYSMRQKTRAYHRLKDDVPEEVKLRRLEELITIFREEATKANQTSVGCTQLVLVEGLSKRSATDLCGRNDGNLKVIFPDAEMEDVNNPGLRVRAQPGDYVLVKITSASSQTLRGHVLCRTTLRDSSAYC
# Chain of UniProt Q00534 (Q00534 whole entry, looked up): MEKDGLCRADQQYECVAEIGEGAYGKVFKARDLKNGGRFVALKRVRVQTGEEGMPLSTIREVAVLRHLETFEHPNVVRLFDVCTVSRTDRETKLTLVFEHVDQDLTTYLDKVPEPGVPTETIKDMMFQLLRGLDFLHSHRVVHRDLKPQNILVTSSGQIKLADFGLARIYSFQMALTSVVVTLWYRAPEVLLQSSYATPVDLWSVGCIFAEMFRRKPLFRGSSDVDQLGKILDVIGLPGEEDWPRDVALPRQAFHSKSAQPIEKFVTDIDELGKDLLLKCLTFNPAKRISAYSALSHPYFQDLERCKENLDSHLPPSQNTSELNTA
# Chain of UniProt P08962 (P08962 whole entry, looked up): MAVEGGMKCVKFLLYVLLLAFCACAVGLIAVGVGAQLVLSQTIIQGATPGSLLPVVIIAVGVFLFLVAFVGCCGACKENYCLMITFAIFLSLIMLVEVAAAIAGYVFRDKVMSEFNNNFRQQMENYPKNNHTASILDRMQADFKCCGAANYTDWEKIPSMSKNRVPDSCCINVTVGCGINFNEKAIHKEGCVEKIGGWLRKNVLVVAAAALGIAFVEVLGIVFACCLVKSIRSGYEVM
# Chain of UniProt P09497 (P09497 whole entry, looked up): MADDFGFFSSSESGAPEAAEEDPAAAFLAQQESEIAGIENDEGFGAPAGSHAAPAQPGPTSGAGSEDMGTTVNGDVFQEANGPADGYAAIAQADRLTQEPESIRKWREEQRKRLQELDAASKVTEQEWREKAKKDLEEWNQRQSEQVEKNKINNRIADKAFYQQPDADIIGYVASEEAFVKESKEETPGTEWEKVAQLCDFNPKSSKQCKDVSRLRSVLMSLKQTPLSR
Target,log2 fold change [1],log2 fold change [2],log2 fold change [3],log2 fold change [4],log2 fold change (Nexturastat A),log2 fold change (vemurafenib),log2 fold change [5],log2 fold change [6],log2 fold change (givinostat),log2 fold change (barasertib),log2 fold change [7],log2 fold change (volasertib),log2 fold change [8],log2 fold change (epoxomicin),log2 fold change [9],log2 fold change [10],log2 fold change [11],log2 fold change (rosiglitazone),log2 fold change [12],log2 fold change [13]
CHCHD2 (UniProt Q9Y6H1),0.019,-0.037,0.282,0.004,-0.047,-0.028,-0.019,-0.09,-0.042,0.008,0.04,0.103,-0.034,0.026,-0.027,-0.055,-0.004,0.04,-0.058,0.044
CCDC57 (UniProt Q2TAC2),0.004,0.02,0.032,-0.01,-0.049,0,0.013,-0.047,0.027,0.015,-0.033,0.012,-0.043,-0.059,0.036,,-0.034,0.018,,
CDK4 (UniProt P11802),-0.077,-0.003,0.015,-0.005,0.166,-0.161,-0.128,-0.025,-0.009,-0.023,0.16,0.071,0.117,0.16,-0.018,,-0.085,0,0.146,
CDK6 (UniProt Q00534),-0.037,0.01,0.044,0,0.032,0.002,-0.024,-0.027,-0.019,-0.018,-0.027,-0.03,0.007,0.088,0.043,0.014,0.007,0.011,0.062,-0.1
COASY isoform 2 (UniProt Q13057),-0.002,-0.058,0.057,0.029,0.021,0.054,0.209,-0.007,-0.04,0.029,-0.068,-0.266 (active),0.027,-0.013,0.061,-0.052,0.038,0.017,-0.08,-0.132
CD81 (UniProt P60033),0.039,0.112,0.069,0.054,-0.027,0.156,-0.08,-0.06,0.016,-0.008,0.393 (active),0.193,-0.06,0.013,0.058,-0.226,0.098,0.013,-0.139,0.145
CDK5RAP1 (UniProt Q96SZ6),0.014,-0.04,0.002,0.05,-0.065,-0.007,-0.035,0.066,-0.166,-0.005,-0.119,-0.064,0.071,0.033,0.001,-0.086,-0.006,0.036,-0.074,-0.254 (active)
CHD3 isoform 3 (UniProt Q12873),0.03,-0.035,0.016,-0.077,0.056,0.113,0.138,0.081,0.226,0.046,-0.093,-0.757 (active),0.149,0.017,-0.042,0.067,0.126,0.048,0.099,-0.144
CASP2 (UniProt P42575),0.025,0.001,0.215,0.056,0.004,0.026,0.193,0.086,0.039,0.026,0.058,0.112,0.078,0.024,-0.016,-0.153,0.031,0.072,0.008,-0.08
CERS2 (UniProt Q96G23),-0.02,0.015,0.036,0.019,-0.083,-0.018,0.101,-0.013,-0.038,-0.002,-0.148,-0.133,0.011,0.03,-0.004,-0.001,0.001,0.088,0.007,-0.46 (active)
CPT1A (UniProt P50416),0.069,-0.077,-0.054,-0.114,0.083,0.11,0.022,0.09,0.048,0.01,-0.048,-0.047,0.045,-0.003,-0.076,-0.064,0.013,0.025,-0.053,0.333 (active)
COX15 (UniProt Q7KZN9),0.05,0.024,0.001,0.003,-0.113,0.005,0.015,-0.077,-0.008,0.009,0.057,0.023,-0.037,-0.018,0.05,0.021,0.006,0.085,-0.044,-0.015
CD63 (UniProt P08962),-0.007,0.056,0.004,0.009,-0.072,0.064,-0.007,-0.125,0.096,-0.025,-0.013,0.048,-0.013,-0.019,0.017,0.06,0.01,0.04,0.012,0.018
CLTB (UniProt P09497),-0.003,-0.025,-0.007,0.037,-0.039,-0.009,-0.012,-0.036,0.047,-0.023,0.099,0.134,-0.102,0.032,0.001,-0.006,-0.024,-0.013,-0.064,0.106
CALCOCO2 isoform 4 (UniProt Q13137),-0.005,-0.008,0.006,0.012,0.019,0.012,-0.037,-0.052,0,0.022,-0.634 (active),-0.471 (active),-0.024,0.035,0.089,0.059,0.01,0,0.055,-0.149
COPS4 (UniProt Q9BT78),-0.001,-0.019,0.019,0.033,-0.062,0.049,0.071,-0.037,-0.025,-0.002,-0.045,-0.007,0.013,0.047,0.001,-0.022,0.023,0.018,-0.092,-0.007
